Results as given in PubChem BioAssay (NCI).
Compounds without any hit were thinned out: in the full panel of roughly 83,000, 20% have a hit.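 Interpretation: 100, growth as untreated; towards 0, rising growth inhibition; 0, no net growth; 0 to -100, cell death. Compounds scoring below 10 were considered active.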 Active and inactive are the calls of the source.

These compounds were tested on NCI-H322M lung (assay: NCI-60 one-dose screen, 48 h (100 = growth as untreated, 0 = no growth, -100 = all killed)). Conditions: 10 µM unless noted.

Compound	growth
Cc1nn(-c2ccccc2)c(Cl)c1/C=C/C(=O)c1ccc(F)cc1	91.2% (inactive)
COc1cc2oc(-c3cccc(C(=O)Nc4ccc(Br)cc4)c3)cc(=O)c2c(OC)c1OC	62.4% (inactive)
CC1=C(C(=O)/C=C/c2c[nH]c3ccccc23)C(c2ccccc2)NC(=S)N1 (stereo not drawn)	101% (inactive)
CCCCCN1C=C/C(=C\C(=O)N(C)c2ccc(Oc3ccccc3)cc2)c2ccccc21	89.8% (inactive)
Cn1cc(-c2nc(-c3c[nH]c4c(Cl)nccc34)cs2)c2cc(Br)ccc21	93.2% (inactive)
COc1ccc(/C=C2\Oc3cc(OCCCN4CCCCC4)ccc3C2=O)cc1OC	92.1% (inactive)
Cc1cc2nc3c4cc(C=O)ccc4n(CCN(C)C)c3nc2cc1C	21% (inactive)
S=c1cc(S)c2cc(Br)ccc2[nH]1	91.1% (inactive)
O=C(/C(=C\c1ccc([N+](=O)[O-])cc1)S(=O)Cc1ccc(Cl)cc1)c1ccc(Cl)cc1 (stereo not drawn)	89.5% (inactive)
COc1cc(CC(=O)c2ccc(O)c(OC)c2)ccc1O	89.6% (inactive)
O=C(NCCc1ccccc1)Nc1ccc2cc3ccc(NC(=O)NCCc4ccccc4)cc3nc2c1	19.2% (inactive)
C=C(C)[C@@H]1CC[C@]2(C(=O)N3CCN(C)CC3)CC[C@]3(C)[C@H](CC[C@@H]4[C@@]5(C)C/C(=C/c6cccnc6)C(=O)C(C)(C)[C@@H]5CC[C@]43C)[C@@H]12	107% (inactive)
COc1cc2nc(-c3ccc(Cl)cc3)cc(OCCCN3CCC(O)CC3)c2cc1OC	58.3% (inactive)
